Potency, activation and activity change, negative = inhibition data for 18 compounds are collected here from PubChem BioAssay (NCATS).

The target in test [1] is Rap guanine nucleotide exchange factor 3 (Homo sapiens) (UniProt O95398). Briefly: Confirmatory qHTS for antagonist of cAMP-regulated guanine nucleotide exchange factor 3 (EPAC1) (AID 1645880). Further: nearly all actives have a fitted effect of over 55% in size. Further: potency means the concentration at half of the fitted maximal effect. In a few lines:
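Released BODIPY-GDP fluoresces less than Rap1-bound BODIPY-GDP; the signal is followed at 480/540 nm at 5-min intervals over 30 min, after 5 min at room temperature. Reactions contain 100 nM EPAC1, 250 nM RAP1B-BODIPY-GDP and 50 uM GDP; results are normalized to ATA and DMSO.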

For test [2] the target is unchanged. Nature of the test: Confirmatory qHTS for agonist of cAMP-regulated guanine nucleotide exchange factor 3 (EPAC1) (AID 1645881).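 Further: EPAC1 catalysed release of BODIPY-GDP from Rap1B seen as fluorescence loss; 100% = effect of cAMP agonist control; nearly all actives have a fitted effect of over 75% in size.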 In general terms: Quantitative high-throughput screening tests each substance at several concentrations.
Test [3] deals with Rap guanine nucleotide exchange factor 4 (Homo sapiens) (UniProt Q8WZA2). Nature of the test: Confirmatory qHTS for agonist of cAMP-regulated guanine nucleotide exchange factor 4 (EPAC2) (AID 1645884).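 Further: nucleotide exchange releases bodipy-GDP from Rap1 and this lowers its fluorescence; on the % scale 0 is the no-effect control and ±100 the full control effect; nearly all actives have a fitted effect of over 65% in size.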
Sequence of Rap guanine nucleotide exchange factor 4 (Homo sapiens) (Q8WZA2 whole entry, looked up): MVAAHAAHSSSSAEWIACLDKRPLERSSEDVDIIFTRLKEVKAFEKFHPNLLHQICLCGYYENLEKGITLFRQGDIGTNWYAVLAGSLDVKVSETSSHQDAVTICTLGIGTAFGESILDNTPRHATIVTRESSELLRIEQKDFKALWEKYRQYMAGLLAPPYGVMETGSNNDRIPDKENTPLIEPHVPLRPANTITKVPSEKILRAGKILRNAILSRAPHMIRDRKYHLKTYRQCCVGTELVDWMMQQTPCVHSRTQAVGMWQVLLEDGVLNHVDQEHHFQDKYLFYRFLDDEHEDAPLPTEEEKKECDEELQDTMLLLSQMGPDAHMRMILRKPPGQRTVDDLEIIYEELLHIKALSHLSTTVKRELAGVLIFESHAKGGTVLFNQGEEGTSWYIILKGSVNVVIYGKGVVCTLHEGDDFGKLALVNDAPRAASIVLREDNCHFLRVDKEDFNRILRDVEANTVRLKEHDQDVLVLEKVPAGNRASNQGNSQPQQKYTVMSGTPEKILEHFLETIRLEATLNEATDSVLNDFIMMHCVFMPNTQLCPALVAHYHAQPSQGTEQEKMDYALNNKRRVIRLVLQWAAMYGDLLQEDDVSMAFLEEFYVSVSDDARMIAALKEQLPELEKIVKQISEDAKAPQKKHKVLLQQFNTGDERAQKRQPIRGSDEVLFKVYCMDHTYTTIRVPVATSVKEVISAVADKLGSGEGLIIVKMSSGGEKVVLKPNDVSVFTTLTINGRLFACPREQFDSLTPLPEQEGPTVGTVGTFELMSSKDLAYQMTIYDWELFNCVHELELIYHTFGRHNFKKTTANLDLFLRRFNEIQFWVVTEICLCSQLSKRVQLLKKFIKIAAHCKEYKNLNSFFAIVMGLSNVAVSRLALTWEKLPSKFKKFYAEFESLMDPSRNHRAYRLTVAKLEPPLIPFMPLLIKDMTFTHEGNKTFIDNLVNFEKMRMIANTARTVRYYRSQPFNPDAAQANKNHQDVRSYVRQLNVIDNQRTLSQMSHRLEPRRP
Test [4] shares this target. Nature of the test: Confirmatory qHTS for antagonist of cAMP-regulated guanine nucleotide exchange factor 4 (EPAC2) (AID 1645885). Further: nearly all actives have a fitted effect of over 25% in size. Further: potency means the concentration at half of the fitted maximal effect. On activity change, negative = inhibition: on the % scale 0 is the no-effect control and ±100 the full control effect.
In test [5] the target is Rap guanine nucleotide exchange factor 3 (Homo sapiens) (UniProt O95398). Nature of the test: Counterscreen qHTS for antagonist of cAMP-regulated guanine nucleotide exchange factor 3 (EPAC1) (AID 1645888). Further: % of control where 0% means no effect. In outline: (§1)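 Rap1B-BODIPY-GDP 250 nM + GDP 50 uM; cpds 7-pt, final 9.74 nM–152 uM (activator mode) or from 7.32 nM upwards (inhibitor mode); RT; FI 480/540 nm at 5 and 30 min, then ± cAMP, reread.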
Sequence of Rap guanine nucleotide exchange factor 3 (Homo sapiens) (O95398 whole entry, looked up): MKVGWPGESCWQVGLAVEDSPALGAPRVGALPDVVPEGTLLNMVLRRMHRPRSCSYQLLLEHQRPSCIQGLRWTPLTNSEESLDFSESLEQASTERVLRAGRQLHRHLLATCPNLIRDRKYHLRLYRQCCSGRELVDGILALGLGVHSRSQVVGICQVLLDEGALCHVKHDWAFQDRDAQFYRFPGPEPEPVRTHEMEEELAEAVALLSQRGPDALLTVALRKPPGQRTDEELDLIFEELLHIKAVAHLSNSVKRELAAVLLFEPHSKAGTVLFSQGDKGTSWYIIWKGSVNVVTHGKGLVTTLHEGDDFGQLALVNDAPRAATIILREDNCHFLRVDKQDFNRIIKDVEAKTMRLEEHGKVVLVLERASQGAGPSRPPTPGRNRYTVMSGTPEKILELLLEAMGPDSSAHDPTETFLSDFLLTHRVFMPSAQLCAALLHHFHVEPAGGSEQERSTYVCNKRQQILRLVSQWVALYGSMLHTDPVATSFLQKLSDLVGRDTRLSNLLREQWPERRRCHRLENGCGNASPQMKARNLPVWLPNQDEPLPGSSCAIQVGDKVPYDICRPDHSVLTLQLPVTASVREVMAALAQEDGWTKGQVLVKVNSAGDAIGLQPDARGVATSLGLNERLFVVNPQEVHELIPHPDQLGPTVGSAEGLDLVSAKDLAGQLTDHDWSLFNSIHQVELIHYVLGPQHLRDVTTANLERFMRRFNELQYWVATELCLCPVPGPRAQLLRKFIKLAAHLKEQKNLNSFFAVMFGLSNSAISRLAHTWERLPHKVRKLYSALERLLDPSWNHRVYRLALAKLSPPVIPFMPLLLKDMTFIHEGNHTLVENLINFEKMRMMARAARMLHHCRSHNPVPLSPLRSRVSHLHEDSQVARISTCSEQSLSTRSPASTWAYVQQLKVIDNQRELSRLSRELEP
On the technique in general: A counterscreen serves to expose hits that act by an unwanted route or on another target.

Test [6] shares this target. Briefly: Counterscreen qHTS for agonist of cAMP-regulated guanine nucleotide exchange factor 3 (EPAC1) (AID 1645889). Further: % of control where 0% means no effect; nearly all actives have a fitted effect of over 40% in size. In outline: as §1

Results filed as inconclusive are left out. Unmarked numbers belong to inactive results. Calls of active or inactive are those of the source. The call rests on the fitted dose curve; in most records, active means well fitted curve in the direction sought with a large enough effect; inconclusive means small, poorly fitted or top-dose-only effect, or another doubt; inactive means no such curve, though single readings can be large; an effect the other way counts as inactive or inconclusive.

For `CCN(CC)c1nc(C#N)cc(-c2ccc(OC)cc2)n1`, the Potency entry in test [1], in test [2], in test [3], in test [4], in test [5] and in test [6] was “inactive” each time.

For the compound `c1ccc2c(c1)oc1c(-c3ccc4nccn4c3)cccc12`, the Potency result in test [1], in test [2] and in test [4] was “inactive” in each case. The activation is 0% [at 17.1 µM, percent relative to cAMP agonist control] in test [3] and 14.4% [at 30.8 µM] in test [6]. Besides, the activity change, negative = inhibition in test [5] was -16.8% [at 30.8 µM].

As to `Cc1ccc(CNC(=O)c2ccc3c(=O)[nH]c4c(C(=O)NCC5CCCO5)sc(=S)n4c3c2)cc1` (stereo not drawn), in test [1], the Potency was 84.9 µM (active). Further, the Potency result in test [2], in test [3], in test [4], in test [5] and in test [6] was “inactive” throughout.

`CSc1ccccc1NC(=O)COc1ccccc1C`: the Potency result in test [1], in test [2] and in test [4] was “inactive” throughout. Further, the activation in test [3] was 11.3% [at 17.1 µM, percent relative to cAMP agonist control]; in test [6], 4.86% [at 30.8 µM]. Further, in test [5], the activity change, negative = inhibition was -1.84% [at 30.8 µM].

Consider `CN(C)C(=S)Oc1ccccc1-c1ccccc1OC(=S)N(C)C`, for which the Potency result in test [1], in test [2], in test [3], in test [4], in test [5] and in test [6] was “inactive” throughout.

Consider `CCC(C(=O)OC)n1c(-c2ccccc2)nc2ccccc2c1=O` (stereo not drawn), for which the Potency entry in test [1], in test [2], in test [3], in test [5] and in test [6] was “inactive” throughout. Besides, the Potency in test [4] was 19 µM (active).

Turning to `CC1(C(=O)NS(=O)(=O)c2ccc(Cl)s2)CCN1C(=O)c1ccc(C2CCCCC2)cc1` (stereo not drawn), in test [1], the Potency is 79.4 µM (active). The Potency entry in test [2] and in test [4] was “inactive” each time. Also, the activation was 6.57% [at 17.1 µM, percent relative to cAMP agonist control] in test [3] and -4.08% [at 30.8 µM] in test [6]. For the same compound, the activity change, negative = inhibition in test [5] is -3.31% [at 30.8 µM].

`COC(=O)c1ccc(NC(=O)CCOc2ccccc2)cc1`: the Potency result in test [1], in test [2], in test [3], in test [4], in test [5] and in test [6] was “inactive” each time.

For the compound `CC(C(=O)Nc1ccccc1-c1ccccc1)N1CCN(C(=O)c2ccccc2)CC1` (stereo not drawn), the Potency result in test [1], in test [2] and in test [4] was “inactive” in each case. In addition, the activation is 12.7% [at 17.1 µM, percent relative to cAMP agonist control] in test [3] and 29% [at 30.8 µM] in test [6]. Besides, in test [5], the activity change, negative = inhibition is 16.7% [at 30.8 µM].

For the compound `CC(C)(C)c1nc(-c2ccccc2)nc2c1OCCC2`, the Potency result in test [1], in test [2], in test [3], in test [4], in test [5] and in test [6] was “inactive” each time.

As to `O=C(COc1ccc2ccccc2c1)Nc1cccc(C(=O)Nc2ccccc2C(=O)O)c1`, the Potency in test [1] is 33.8 µM (active); in test [4], 47.8 µM (active). Moreover, the Potency result in test [2], in test [3], in test [5] and in test [6] was “inactive” each time.

`Cc1sc(N)c(C(=O)c2ccccc2Cl)c1C`: the Potency result in test [1], in test [2], in test [3], in test [5] and in test [6] was “inactive” each time. Besides, in test [4], the Potency is 19 µM (active).

Turning to `Cn1cc(C(=O)N/N=C/C2=C(N3CCOCC3)C(=C\c3ccccc3)/CC2)ccc1=O`, the Potency entry in test [1], in test [2] and in test [4] was “inactive” in each case. Also, the activation in test [3] was -0.586% [at 17.1 µM, percent relative to cAMP agonist control]; in test [6] it was 5.8% [at 30.8 µM]. Also, the activity change, negative = inhibition in test [5] is -15% [at 30.8 µM].

Regarding `Cc1ccc(S(=O)(=O)N2[C@@H](c3ccc(Cl)cc3)C(C(=O)O)=CC[C@H]2c2ccc(Cl)c(Cl)c2)cc1`, the Potency in test [1] was 75.7 µM (active); in test [4], 47.8 µM (active). The Potency result in test [2], in test [3], in test [5] and in test [6] was “inactive” throughout.

Turning to `O=C(Nc1ccc(Cl)cc1C(=O)O)c1ccc2c(c1)C(=O)N(Cc1ccco1)C2=O`, the Potency in test [1] was 39.8 µM (active). The Potency result in test [2] and in test [4] was “inactive” throughout. The activation in test [3] is -2.6% [at 17.1 µM, percent relative to cAMP agonist control]; in test [6], 16.2% [at 30.8 µM]. Moreover, the activity change, negative = inhibition in test [5] was -16.1% [at 30.8 µM].

Regarding `C#CCOc1ccc(/C=C2/C(=O)N(c3cccc(C(=O)O)c3)N=C2C)cc1OC`, the Potency entry in test [1], in test [2] and in test [4] was “inactive” each time. The activation in test [3] is 5.95% [at 17.1 µM, percent relative to cAMP agonist control]; in test [6], 10.5% [at 30.8 µM]. Moreover, the activity change, negative = inhibition in test [5] was 6.78% [at 30.8 µM].

As for `CC(=O)c1cccc(OC(=O)C2=CC=CN3CCS(=O)(=O)N=C23)c1`, the Potency result in test [1], in test [2], in test [3], in test [4], in test [5] and in test [6] was “inactive” throughout.

Turning to `C=CCNC(=O)C1CC1(c1cccc(C)c1)c1cccc(C)c1` (stereo not drawn), the Potency result in test [1], in test [2], in test [3], in test [4], in test [5] and in test [6] was “inactive” throughout.
